This is a sample that favours compounds with a hit; in the whole collection about 3.8% have one here.
ATXN viability – reduces viability in counter-screen for ATXN expression inhibitors. S2 cells (HEK-293 line with an ATXN2-luciferase reporter) viability, CellTiter-Fluor protease fluorescence, 24 h. Potency, µM (series often up to 56.7 µM), hits mostly cytotoxic. 400,000 tested, 0.49% active. AID 651635; also: nearly all actives have a fitted effect of over 40% in size
HT1080 IDH1KD tx – kills HT-1080 cells with IDH1 knockdown | Potency, µM (top dose mostly 46.1 µM), inactives show at the top dose activity, negative = toxicity, most hits filed as cytotoxic | AID 686971 | HT-1080 IDH1 knockdown viability, ATP luminescence, 48 h | 360,000 tested, 2% active;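 also: 0% = DMSO wells and -100% = cell-free medium wells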
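Knockdown cells (IDH1KD HT-1080) received compounds 2 h after plating at 750 cells/well and were kept 48 h at 37 °C in 5% FBS RPMI. A CellTiter-Glo luminescence read gave % activity for curve fitting.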
TGFb SMAD3 inh – inhibitors of TGF-b signaling; HepG2 CAGA-GFP TGF-b/SMAD3 reporter, GFP fluorescence, 18 h; TGF-beta stimulated, 500 pg/mL final; AID 588855; 410,000 tested, 1.2% active; Potency, µM (highest dose often 46.1 µM), for inactives: at the top dose activity, negative = inhibition, usual class: inhibitors; also: % is scaled to controls: 0 for no effect and ±100 for the full control effect; nearly all actives have a fitted effect of over 65% in size
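Smad-responsive CAGA-GFP expression was quantified in HEPG2 cells exposed to compounds and 500 pg/mL final TGF-beta for 18 h at 37 degrees C; unstimulated wells defined full inhibition.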
HepG2 tox – HepG2 cytotoxicity, counter-screen for TGF-b inhibitors; HepG2 CAGA-GFP viability, ATP luminescence, 18 h; Potency, µM (titrated, usually from 46.1 µM), for inactives: top-dose activity change, negative = cytotoxicity, usual class: cytotoxic; 410,000 tested, 0.76% active
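CellTiter-Glo luminescence gave cytotoxicity after 18 hours at 37 degrees C. The cells were HepG2 CAGA-GFP in 1% FBS DMEM, stimulated with 500 pg/mL TGF-beta after compound addition. %Activity was normalised to no-cell wells (complete cell-killing) and DMSO (no toxicity), and curves were fitted and classified.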
ATXN2 expr inh – inhibitors of ATXN2 expression; HEK-293 ATXN2-luciferase reporter, luminescence, 24 h; Potency, µM (doses to about 57 µM), without a hit: top-dose activity change, negative = inhibition, hits mostly inhibitors; 360,000 tested, 0.72% active; AID 1745845; also: % is scaled to controls: 0 for no effect and ±100 for the full control effect; nearly all actives have a fitted effect of over 55% in size
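qHTS (up to 57 uM final) was run with 24 h compound exposure of reporter cells at 37 °C. Each well was multiplexed: SteadyGlo luminescence measured ATXN2-luciferase expression after a fluorogenic Gly-Phe-AFC viability readout (25 uM final).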
HT1080NT lethal – kills 2HG-producing HT-1080-NT fibrosarcoma cells | 360,000 tested, 1.6% active | HT-1080-NT fibrosarcoma viability, CellTiter-Glo ATP luminescence, 48 h | Potency, µM (highest dose often 46.1 µM), without a hit: top-dose activity, negative = less viability, hits mostly cytotoxic | AID 686970;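 also: NT is the 2HG producing partner of a matched IDH1 knockdown line; 0% = DMSO-treated cells and -100% = media-only wells without cells; nearly all actives have a fitted effect of over 55% in size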
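HT-1080-NT; 750 cells/well; 5% FBS RPMI; 48 h compound, 37 degrees C; CellTiter-Glo luminescence; curve fitting and curve-class assignment.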
* = called active by the depositor; i = inactive; u = inconclusive; x = not tested or not shown; ! = repeats disagree; [ ] = another dose, or the depositor's remark. Calls follow the shape of the dose curve; as a rule, active = well fitted curve in the direction sought with a large enough effect; inconclusive = small, poorly fitted or top-dose-only effect, or another doubt; inactive = no such curve, though single readings can be large; an effect the other way counts as inactive or inconclusive. Potency is read from the fitted curve at half-maximal effect.

SMILES	ATXN viability	HT1080 IDH1KD tx	TGFb SMAD3 inh	HepG2 tox	ATXN2 expr inh	HT1080NT lethal
CSc1cccc(NC(=O)C2CCN(C(=O)c3cnn(-c4ccccc4)c3-n3cccc3)CC2)c1	u	x	u	-20%	u	x
CC[C@@H](C(=O)[C@@H](C)[C@@H](O)[C@H](C)[C@@H]1O[C@@H]([C@@H](CC)C(=O)O)CC[C@@H]1C)[C@H]1O[C@]2(C=C[C@@H](O)[C@]3(CC[C@@](C)([C@H]4CC[C@](O)(CC)[C@H](C)O4)O3)O2)[C@H](C)C[C@@H]1C	5.6µM*	2.9µM*	u	-20%	4.5µM*	0.52µM*
CCOc1cc2c(cc1OCC)-n1cccc1C(c1ccc(C(C)C)cc1)NC2 (stereo not given)	u	21µM*	u	-165%	u	16µM*
c1ccc2nc3ccccc3cc2c1	x	x	u	-17%	x	x
CCCCOP(=O)(OCCCC)C(Nc1ccc(C(=O)OCC)cc1)c1ccncc1 (stereo not given)	i	-10%	u	-25%	-17%	u
O=c1[nH]c2cc(Cl)ccc2n1C1CCNCC1	i	x	x	x	1%	x
CCc1ccc(NC(=O)Cn2c(=O)oc3cc(S(=O)(=O)N4CCCCCC4)ccc32)cc1	x	x	x	-42%	x	x
CC[C@H](CO)NC(=O)[C@H]1C=C2c3cccc4[nH]cc(c34)C[C@@H]2N(C)C1	i	x	x	x	x	x
COc1ccc(/C=C/C2=CCN(C)CC2)cc1	i	3%	17%	-13%	x	-5%
COc1ccc(Oc2cc(NC(=O)c3nn(C)cc3[N+](=O)[O-])cc([N+](=O)[O-])c2)cc1	i	5.2µM*	10µM*	18µM*	-4%	18µM*
O=c1[nH]c2ccccc2n1C1CCN(C(CCc2ccccc2)c2nnnn2C2CCCCC2)CC1 (stereo not given)	x	16%	u	-7%	14µM*	9%
CC(C)N[C@@H]1CCn2c(=O)[nH]c3cccc(c32)[C@@H]1O	x	x	x	x	4%	x
Cc1ccc(C)c(NC(=O)Cn2c(=O)oc3cc(S(=O)(=O)NCc4ccccc4)ccc32)c1	i	x	u	-37%	-9%	x
O=[N+]([O-])/N=C1\NCCN1Cc1ccc(Cl)nc1	i	x	x	x	8%	x
C[C@H]1COC(=O)[C@H](Cc2ccc(F)cc2)CC/C=C/C[C@@H](CC(=O)N(CCO)Cc2ccccc2)C(=O)N1	u	8%	u	-26%	3%	7%
CN1[C@H]2CC(=O)C[C@@H]1[C@@H](O)C2	i	x	x	x	x	x
CCOC(=O)[C@]12Cc3cc(OC)ccc3[C@H]1N(CC(=O)OC)C(=O)c1ccccc12	u	5%	x	x	15%	5%
CCOC(=O)[C@]12Cc3cc(C)ccc3[C@H]1N(Cc1ccccc1)C(=O)c1cc(OC)ccc12	32µM*	21µM*	x	x	u	u
Cc1ccc2c(c1)C1CN(C)CCC1N2C(=O)c1cn(-c2ccccc2)nc1-c1ccccc1 (stereo not given)	u	21µM*	u	-44%	-11%	x
CC(C)CNC(=O)c1c(N)n(Cc2ccco2)c2nc3ccccc3nc12	x	u	22µM*	-87%	u	u
CN(C)CCCN1c2ccccc2Sc2ccc(Cl)cc21	i	u	u	18µM*!	20µM*!	15µM*!
CC(=O)O[C@@H]1/C=C/[C@](C)(O)C[C@@H](C)C/C=C/[C@H]2[C@H](O)C(C)=C(C)[C@H]3[C@H](Cc4ccccc4)NC(=O)[C@@]123	i	u	7%	-36%	2%	2.6µM*
O=C(CCCc1ccc(N(CCCl)CCCl)cc1)NCc1ccccc1	i	23µM*	-10%	-18%	x	u
Cc1cccc(C(C)C)c1NC(=O)Cn1c(=O)oc2cc(S(=O)(=O)N3CCCC3)ccc21	x	x	x	-13%	x	x
COC(=O)c1cc(NC(=O)Cn2nc(-c3ccccc3)c3c(c2=O)CCCC3)cc(C(=O)OC)c1	i	x	u	-13%	-6%	x
SMILES	ATXN viability	HT1080 IDH1KD tx	TGFb SMAD3 inh	HepG2 tox	ATXN2 expr inh	HT1080NT lethal
CC1CCOC(=O)C=CC=CC(=O)OC2CC3OC4C5OC5(C)C(O)CC4(COC(=O)C1O)C2(C)C31CO1 (stereo not given)	0.27µM*	x	0.28µM*	11%	0.27µM*	u
COc1ccc(CN2CCN(C(=O)COc3ccc4ccccc4c3)CC2)c(OC)c1	i	u	-29%	-16%	-29%	u
C=CCN1C(=O)NC(=O)/C(=C/C=C/c2ccccc2)C1=O	i	21µM*	u	-7%	-18%	u
CCC(Oc1ccccc1OC)C(=O)Nc1ccc2c(c1)OCCO2 (stereo not given)	u	11%	-1%	6%	-17%	4%
COC1C(O)C(C)OC(OC2C(Oc3cccc4c(O)c5c(=O)oc6ccc(C)c7c(=O)oc(c34)c5c67)OC(C)C(O)C2O)C1O (stereo not given)	i	u	3%	6%	10µM*	u
CCOC(=O)[C@]12Cc3cc(C)ccc3[C@H]1N(C1CCCCC1)C(=O)c1ccccc12	3.5µM*	3.7µM*	x	x	4.5µM*	3.7µM*
Cc1cccc(OC(=O)N2CCOCC2)c1	i	2%	6%	-3%	-5%	3%
O=C(Nc1ccc(Cl)c(C(F)(F)F)c1)NC1CC2CCCC(C1)N2Cc1ccccc1 (stereo not given)	u	u	20µM*	-115%	u	18µM*
C=C1C(C)C2C(Cc3ccccc3)NC(=O)C23C(OC(C)=O)C=CC(C)(O)CC(C)CC=CC3C1O (stereo not given)	u	u	-19%	-20%	0%	-4%
O=c1c2ccccc2[se]n1-c1ccccc1	u	u	u	-29%	u	23µM*
C[C@@H]1C[C@H](Nc2ccccc2)c2ccccc2N1C(=O)c1cccnc1	i	-21%	16%	-14%	-23%	-12%
COc1cccc(CSc2nc(-c3ccccc3OC)nc3c2Cc2c(CO)cnc(C)c2O3)c1	u	x	31%	-1%	u	x
Clc1ccc2c(N3CCNCC3)ccnc2c1	i	1%	2%	-1%	-10%	3%
Clc1cccc(CNCCc2c[nH]c3ccccc23)c1	i	16µM*	-9%	-4%	-34%	18µM*
Cc1ccc(NC(=O)c2cc(-c3cc(Cl)ccc3C)n[nH]2)cc1NS(C)(=O)=O	10µM*	u	-10%	-32%	u	u
CC[C@@H](C)[C@H](C(CC(=O)N1CCCC1[C@@H](OC)[C@H](C)C(=O)N[C@H](Cc1ccccc1)c1nccs1)OC)N(C)C(=O)[C@H](NC(=O)[C@@H](C(C)C)N(C)C)C(C)C (stereo not given in full)	u	u	-62%	-22%	9%	0.26µM*
CCCN1CCc2cccc3c2[C@H]1Cc1ccc(O)c(O)c1-3	x	23µM*	u	-26%	u	3.3µM*
